VHR inh color: inhibitors of human VHR1 phosphatase (DUSP3); P51452; recombinant VHR phosphatase, colorimetric substrate read-out; actives 0.7% (n = 50,000); inhibition, % at 20 µM; in the data active = inhibition above about 60%
Target sequence (P51452 whole entry, looked up): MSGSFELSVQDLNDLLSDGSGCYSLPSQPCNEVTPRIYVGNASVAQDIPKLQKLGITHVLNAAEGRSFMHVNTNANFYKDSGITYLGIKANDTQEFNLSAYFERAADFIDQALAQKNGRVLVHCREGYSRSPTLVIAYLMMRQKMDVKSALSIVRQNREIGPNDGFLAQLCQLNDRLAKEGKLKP
* = called active by the depositor. The full list was thinned out, with hits kept by preference.

SMILES	VHR inh color
COCCCNC(=O)c1cc(Cl)ccc1Cl	-40
CCCN1C(=O)/C(=C\c2nc3ccccc3c(=O)n2C)c2cc(Br)ccc21	-2
O=C(/C=C/c1ccco1)Nc1ccc(-c2nc3ccccc3s2)c(O)c1	75*
CCOC(=O)CCOCC#CCN(CC)CC	-17
CCCOC(=O)c1ccc(NC(=O)c2cc(Cl)c(OC)c(Cl)c2)cc1	-11
O=C(O)c1cc(-c2ccc(/C=N/Nc3ccc([N+](=O)[O-])cn3)o2)ccc1Cl	-1
Cc1occc1C(=O)Nc1nc2ccc(S(C)(=O)=O)cc2s1	-60
COc1ccc(NC(=O)/C=C/c2ccco2)cc1OC	0
CCOC(=O)/C=C(\C)Nc1cc(C)nn1-c1ccccc1	110*
CC1CCN(c2ccc(C(=O)c3ccccc3)cc2F)CC1	-2
Cc1c(Cl)cccc1N=C1NC(=O)/C(=C/c2ccc(-c3ccccc3C(=O)O)o2)S1	86*
COc1ccc(N2C(=O)NC(=O)/C(=C/c3cn(CCOc4ccccc4OC)c4ccccc34)C2=O)cc1	-15
COc1ccc(CNS(=O)(=O)c2ccc(Br)cc2)cc1	-21
O=C(CN(c1cccc([N+](=O)[O-])c1)S(=O)(=O)c1ccccc1)NCCSCc1ccccc1Cl	-12
O=C(COc1ccccc1)NNC(=O)c1ccc(F)cc1	-16
Cc1ccc(C2Nc3ccc(C(=O)c4ccccc4)cc3NC3=C2C(=O)CC(C)(C)C3)o1 (stereo not given)	-5
O=C(N=Nc1c(O)[nH]c2ccc(Br)cc12)c1ccc([N+](=O)[O-])cc1	-1
C=CCN1C(=O)NC(=O)/C(=C\c2ccc(OCc3ccc(Cl)cc3)c(OC)c2)C1=O	-32
CCCc1cc(=O)oc2cc(C)cc(OCC(C)=O)c12	-13
COc1cc(Br)c(/C=C2\C(=O)NC(=S)N(c3ccccc3)C2=O)cc1OC	0
CC(=O)C1=C(C)NC(=S)NC1c1ccc(O)cc1 (stereo not given)	5
S=C(NCCN1CCOCC1)Nc1cccc(Cl)c1	12
Clc1cc2c(cc1CSc1nnnn1-c1ccccc1)OCO2	112*
COc1ccc(N(CC(=O)N/N=C(\C)c2ccccc2)S(=O)(=O)c2ccccc2)cc1Cl	-30
CCOC(=O)C1=NNC2(c3ccc(Cl)cc3)C(=O)N(c3cccc(OC)c3)C(=O)C12 (stereo not given)	100*
SMILES	VHR inh color
Cc1ccc(C(=O)O)cc1-n1c(C)ccc1C	23
Oc1ccccc1C=Nc1ccccc1N=Cc1c(O)ccc2ccccc12	-1
COc1ccc(C2C(C(C)=O)=C(Nc3ccc(Br)cc3)CC(C)(O)C2C(C)=O)cc1 (stereo not given)	-13
O=C1NC(=O)N(c2ccccc2)C(=O)/C1=C\c1cccn1-c1ccc([N+](=O)[O-])cc1	25
C=CCc1cccc(/C=N/NC(=O)CSc2nnc(-c3ccccc3)n2-c2ccccc2)c1O	23
Cc1ccc2c(c1)NC(c1ccc(F)cc1)C1=C(CC(c3ccccc3)CC1=O)N2 (stereo not given)	-28
COc1cc(C2CC(=O)Nc3c2ccc2ccccc32)cc(Br)c1OC (stereo not given)	103*
Clc1cc2c(cc1CSc1nc3ncccc3[nH]1)OCO2	12
CCn1c2ccccc2c2cc(/C=N/N3CCN(c4ccccc4OC)CC3)ccc21	-10
Cc1ccc(N2C(=O)CC(=O)NC2=S)cc1	6
CN1C(c2ccccc2)CC(O)(C#Cc2ccccc2)CC1c1ccccc1 (stereo not given)	-6
COc1cc(C2Nc3ccccc3NC3=C2C(=O)CC(c2ccc(Cl)cc2)C3)cc(Br)c1O (stereo not given)	-3
CSCCC(C(=O)O)N1C(=O)/C(=C/c2ccccc2Cl)SC1=S (stereo not given)	-40
Cc1ccc(/C=C2\SC(=S)N(c3ccc(C)c(C)c3)C2=O)o1	10
Cc1ccc(C(C)C)c(OCCOc2ccc(/C=N/n3cnnc3)cc2)c1	-17
Cc1ccc(Sc2ccc(/C=N/n3cnnc3)o2)cc1	2
CC(=O)Nc1cc(-c2ccc(Cl)cc2)nn1-c1ccccc1	4
O=C(Nc1cccc(Br)c1)c1ccccc1	-16
CCOc1cc(/C=N/n2cnnc2)ccc1OCCOc1cccc(C)c1	-3
Nc1c(C(=O)NCc2cccnc2)sc(=S)n1-c1ccccc1	91*
Cc1nc(NC(=O)c2ccccc2)sc1-c1csc(Nc2ccc(O)cc2)n1	71*
CCc1cc(C)cc(OCCOc2ccc(/C=N/n3cnnc3)cc2)c1	46
CC1(C)Cc2nc(N)c(C#N)cc2CO1	-34
Cn1cccc1/C=C(\C(=O)c1ccccc1)c1nc2ccccc2[nH]1	9
Cn1c(-c2ccc(-c3nc4cnccc4n3C)cc2)nc2cnccc21	71*
O=C1/C(=C/C=C/c2ccccc2)SC(=S)N1CCS(=O)(=O)O	85*
C=COCn1c2ccc(Cl)cc2c2cc(Cl)ccc21	-13
Cc1ccc(N(CC(=O)NC2CCCC2)S(=O)(=O)c2ccccc2)cc1	1
